Hits are enriched below; roughly 7.5% of the tested compounds scored in any of these assays.
KinaseGlo FLuc = Counterscreen for Luciferase (Kinase-Glo TM) Inhibition | 200,000 compounds, 0.28% hits | Kinase-Glo luciferase, ATP luminescence, 8 min | Potency, µM (series often up to 38.3 µM), actives largely listed as inhibitors | AID 1379, 2008; further: nearly all actives have a fitted effect of over 60% in size
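Light output from Kinase-Glo luciferase with luciferin and 10 uM ATP in 50 mM imidazole pH 7.2, KCl, MgCl2, Tween 20, BSA; compound pin-delivered, 8-min ambient incubation, then luminescence read.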
NPC1 prom act = qHTS Assay for NPC1 Promoter Activators; 320,000 compounds, 2.4% hits; Potency, µM (doses to about 9.22 µM), most hits filed as activators; Huh7 NPC1 promoter luciferase reporter, 24 h; AID 485313, 2010; further: nearly all actives have a fitted effect of over 60% in size
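NPC1 promoter–luciferase Huh7 cells; 24 h compound; luminescence.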
FLuc modulator = qHTS profiling assay for firefly luciferase inhibitor/activator using purifed enzyme and Km concentrations of substrates (counterscreen for miR-21 project); Luciferin 4-monooxygenase (Photinus pyralis), P08659; purified FLuc, Km substrates, luminescence inhibition; Potency, µM (highest dose often 57.5 µM), actives largely listed as inhibitors; 360,000 compounds, 6.9% hits; AID 588342, 2011; further: nearly all actives have a fitted effect of over 55% in size
Target sequence (P08659 whole entry, looked up): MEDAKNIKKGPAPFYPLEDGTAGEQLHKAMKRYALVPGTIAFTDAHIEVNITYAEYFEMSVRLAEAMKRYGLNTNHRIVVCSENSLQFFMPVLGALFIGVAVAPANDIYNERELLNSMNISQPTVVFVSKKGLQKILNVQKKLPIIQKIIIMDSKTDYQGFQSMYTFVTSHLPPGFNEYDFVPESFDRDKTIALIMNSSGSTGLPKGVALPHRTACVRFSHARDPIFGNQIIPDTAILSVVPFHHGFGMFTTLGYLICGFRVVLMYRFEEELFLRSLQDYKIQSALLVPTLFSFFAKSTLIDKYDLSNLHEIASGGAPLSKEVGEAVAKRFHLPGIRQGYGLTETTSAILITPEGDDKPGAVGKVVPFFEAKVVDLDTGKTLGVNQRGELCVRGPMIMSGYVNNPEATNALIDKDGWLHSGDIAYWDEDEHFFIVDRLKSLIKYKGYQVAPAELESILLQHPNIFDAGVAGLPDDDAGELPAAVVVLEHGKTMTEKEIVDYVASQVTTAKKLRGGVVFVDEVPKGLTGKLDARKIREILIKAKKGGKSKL
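Purified P. pyralis luciferase (10nM final) with 10uM D-luciferin and 10uM ATP (Km levels) in 50mM Tris acetate pH 7.5, 10mM Mg acetate, 0.01% Tween-20, 0.05% BSA; qHTS 6-point titration, ~60 µM downward; luminescence read.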
SMN2 splice up = qHTS Assay for Enhancers of SMN2 Splice Variant Expression; 210,000 compounds, 2.8% hits; HEK293 SMN2-luciferase splicing reporter, luminescence, 30-36 h; Potency, µM (top dose mostly 46.1 µM), actives largely listed as activators; further: nearly all actives have a fitted effect of over 55% in size
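HEK293 cells carry an SMN2 […]–luciferase reporter in which exon 7 inclusion puts luciferase in frame. Cells were plated 10-12 h before compound addition, then incubated 30-36 h at 37C. ONE-Glo luminescence was read; sodium butyrate at 4.5 mM final served as control.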
Rab9 prom act = qHTS Assay for Rab9 Promoter Activators. Potency, µM (doses to about 9.22 µM), actives largely listed as activators. Huh7 Rab9 promoter-luciferase reporter, luminescence, 24 h. 320,000 compounds, 2.8% hits; further: nearly all actives have a fitted effect of over 60% in size
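Steps: seed 1500 Huh7 Rab9-luc cells per well, rest 2 h at 37 °C; add compound in DMSO; incubate 24 h; add luciferase reagent, 10 min ambient; read luminescence.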
ELG1 genotoxic = qHTS screen for small molecules that induce genotoxicity in human embryonic kidney (HEK293T) cells expressing luciferase-tagged ELG1; AID 504466, 2011; HEK293T ELG1-luciferase reporter, luminescence, 16 h; 330,000 compounds, 1.3% hits; Potency, µM (series often up to 46 µM), most hits filed as activators; further: nearly all actives have a fitted effect of over 60% in size
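Reporter readout depends on ELG1 protein level, which increases with genetic stress. After 16 hr compound exposure at 37 °C, luciferase activity was quantified using ONE-Glo.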
Large screens that a line does not name were inactive. The call rests on the fitted dose curve; in most records, active means well fitted curve in the direction sought with a large enough effect; inconclusive means small, poorly fitted or top-dose-only effect, or another doubt; inactive means no such curve, though single readings can be large; an effect the other way counts as inactive or inconclusive.

CS(=O)(=O)Nc1ccccc1C(=O)OCc1cc(=O)n2nc(C3CCCCC3)sc2n1	none (no result: KinaseGlo FLuc, NPC1 prom act, SMN2 splice up, Rab9 prom act, ELG1 genotoxic)
COc1ccc(/C=C2\N=C(c3ccc(C)cc3)OC2=O)cc1	FLuc modulator inconclusive (no result: KinaseGlo FLuc, SMN2 splice up)
CCCCCn1c(CNC(=O)c2ccc(F)cc2)nc2ccccc21	none (no result: KinaseGlo FLuc, NPC1 prom act, Rab9 prom act, ELG1 genotoxic)
Cc1ccc(CN2C(=O)c3ccccc3Sc3ccc(C(=O)NC4CCCCC4)cc32)cc1	none (no result: KinaseGlo FLuc, NPC1 prom act, SMN2 splice up, Rab9 prom act, ELG1 genotoxic)
Cc1nn2c(N)c(-c3ccccc3)cnc2c1-c1ccccc1	NPC1 prom act 2.2µM, FLuc modulator 0.95µM, Rab9 prom act 1.6µM, ELG1 genotoxic inconclusive (no result: KinaseGlo FLuc, SMN2 splice up)
COc1ccc(-c2nc3ccccc3nc2-c2ccc(OC)c(OC)c2)cc1OC	none (no result: KinaseGlo FLuc, SMN2 splice up)
O=C(Nc1ccc2c(c1)CCC2)C1CCCN(c2ncccn2)C1 (stereo not given)	NPC1 prom act 3.98µM, FLuc modulator 5.36µM, SMN2 splice up 12.6µM, Rab9 prom act inconclusive, ELG1 genotoxic inconclusive
O=C(Cc1ccccc1)Nc1ccc(NC(=O)c2ccco2)nc1	NPC1 prom act 2.2µM, FLuc modulator 17µM, SMN2 splice up inconclusive, Rab9 prom act 2.5µM, ELG1 genotoxic inconclusive
COc1cccc(/C=C/C(=O)OCC(=O)Nc2ccc(Cl)c(S(=O)(=O)N(C)C)c2)c1OC	FLuc modulator 13.5µM
Cc1sc(=NC(=O)c2ccco2)n(C)c1-c1ccc(F)cc1	NPC1 prom act 2.8µM, FLuc modulator 2.4µM, SMN2 splice up 3.5µM, Rab9 prom act 2µM, ELG1 genotoxic inconclusive
CC1=C(C(=O)Nc2cccc(F)c2)C2(CCCCCC2)OC1=O	none (no result: KinaseGlo FLuc, NPC1 prom act, SMN2 splice up, Rab9 prom act, ELG1 genotoxic)
Cc1ccc(Nc2nc(-c3sc(NC(=O)c4cccc(Cl)c4)nc3C)cs2)cc1	FLuc modulator 9.5µM
C(#Cc1ccccc1)Cn1nnc2ccccc21	NPC1 prom act inconclusive, FLuc modulator 17µM, Rab9 prom act inconclusive, ELG1 genotoxic inconclusive
CCOC(=O)Cc1csc(-n2sc3ccccc3c2=O)n1	FLuc modulator 9.53µM, ELG1 genotoxic inconclusive
CCc1ccc(C(=O)NC2=NC(c3ccccc3F)CC(=O)N2)cc1 (stereo not given)	none (no result: KinaseGlo FLuc, NPC1 prom act, Rab9 prom act, ELG1 genotoxic)
CCOC(=O)c1c(NC(=O)c2ccc(S(=O)(=O)N(CC(C)C)CC(C)C)cc2)sc2c1CCN(C(=O)OCC)C2	none (no result: KinaseGlo FLuc, NPC1 prom act, SMN2 splice up, Rab9 prom act, ELG1 genotoxic)
O=C(CSc1nc2ccccc2[nH]1)Nc1ccc(F)cc1	none
Cn1c(SCC(=O)NC2CCCc3ccccc32)nnc1C1CC1 (stereo not given)	none (no result: KinaseGlo FLuc, SMN2 splice up)
COc1ccc(Nc2cc(C(=O)NCCCN3CCOCC3)c3ccccc3n2)cc1OC	FLuc modulator 16.9µM
O=C(NCc1ccc2c(c1)OCO2)O[C@@H]1C(=O)c2cc(Br)ccc2O[C@H]1c1ccc2c(c1)OCO2	none (no result: NPC1 prom act, FLuc modulator, Rab9 prom act, ELG1 genotoxic)
CCOC(=O)c1sc(NC(=O)c2cc3ccccc3o2)nc1C	FLuc modulator 2.39µM, SMN2 splice up 11.2µM
COc1cccc(Nc2nc(-c3sc(NC(=O)c4ccccc4)nc3C)cs2)c1	FLuc modulator 19µM
COc1ccc(-c2cc(C(=O)Nc3ccc4c(c3)OCO4)no2)cc1OC	none (no result: KinaseGlo FLuc)
O=C(Cc1cccs1)Nc1nnc(SCC(=O)N2CCCCC2)s1	none
Clc1ccccc1OCCn1nnc2ccccc21	NPC1 prom act 3.2µM, FLuc modulator inconclusive, Rab9 prom act inconclusive, ELG1 genotoxic inconclusive (no result: KinaseGlo FLuc, SMN2 splice up)
CC1=C/C(=C(/c2ccc(O)c(C)c2)c2ccccc2S(=O)(=O)O)C=CC1=O	FLuc modulator inconclusive (no result: KinaseGlo FLuc, SMN2 splice up)
CN(C)c1ccc(NC(=O)CSc2nc(N)c(C(=O)Nc3ccc(N(C)C)cc3)s2)cc1	NPC1 prom act inconclusive, FLuc modulator 4.8µM

Bioassay records: PubChem BioAssay, National Center for Advancing Translational Sciences (NCATS)
